Test results reported in PubChem BioAssay AID2553 (Johns Hopkins Ion Channel Center, 2010).
Among all 310,000 compounds or so, about 3,300 (1.1%) were called active. The sample holds actives, similar compounds and a random draw of the others, so the mix is not that of the screen.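 The calls were made as follows: active = B-score under library mean minus 3 SD, initial fluorescence not abnormally high, positive integrated signal ratio; inactive = the rest.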

The molecules below were run against Short transient receptor potential channel 6 (Mus musculus) (UniProt Q61143) (assay: mouse TRPC6 channel inhibitors, primary screen, cell-based, HEK293, membrane potential dye (AID 2553;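 as to B-score: B-score derived from integrated fluorescence ratio over the kinetic read; more negative B-score means stronger inhibition of depolarization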)). Conditions: ACh-evoked depolarization, at 10 µM; stronger effect = lower value.
Sequence of Short transient receptor potential channel 6 (Mus musculus) (Q61143 whole entry, looked up): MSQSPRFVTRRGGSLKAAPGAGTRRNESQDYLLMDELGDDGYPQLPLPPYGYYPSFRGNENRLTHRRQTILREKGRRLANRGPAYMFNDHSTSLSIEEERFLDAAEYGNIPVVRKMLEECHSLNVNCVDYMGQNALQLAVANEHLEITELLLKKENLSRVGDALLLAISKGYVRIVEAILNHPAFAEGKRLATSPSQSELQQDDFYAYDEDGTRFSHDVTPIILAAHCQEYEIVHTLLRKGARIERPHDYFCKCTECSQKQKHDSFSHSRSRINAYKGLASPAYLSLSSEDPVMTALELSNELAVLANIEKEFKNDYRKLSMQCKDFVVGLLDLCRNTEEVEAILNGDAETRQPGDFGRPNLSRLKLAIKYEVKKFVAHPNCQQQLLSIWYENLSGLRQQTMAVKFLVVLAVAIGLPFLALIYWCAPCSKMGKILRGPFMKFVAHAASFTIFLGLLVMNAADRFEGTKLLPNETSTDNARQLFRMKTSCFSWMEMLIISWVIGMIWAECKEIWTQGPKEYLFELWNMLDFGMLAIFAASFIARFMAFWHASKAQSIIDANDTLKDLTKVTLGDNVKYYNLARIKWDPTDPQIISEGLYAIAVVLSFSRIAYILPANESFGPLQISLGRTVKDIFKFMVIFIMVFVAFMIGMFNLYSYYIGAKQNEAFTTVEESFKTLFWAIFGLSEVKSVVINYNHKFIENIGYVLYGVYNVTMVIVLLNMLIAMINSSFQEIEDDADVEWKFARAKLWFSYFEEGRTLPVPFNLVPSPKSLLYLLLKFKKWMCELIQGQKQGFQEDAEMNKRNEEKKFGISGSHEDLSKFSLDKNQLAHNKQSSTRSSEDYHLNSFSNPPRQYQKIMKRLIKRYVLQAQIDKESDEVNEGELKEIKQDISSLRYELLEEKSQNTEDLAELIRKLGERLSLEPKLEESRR

Row | Compound | B-score
1 | COc1ccccc1C(CNC(=O)c1cccc(NS(=O)(=O)c2ccc(Br)cc2)c1)N(C)C (stereo unspecified) | -5.61 (active)
2 | CCOC(=O)C1=C(CN2CCc3ccccc32)NC(=O)NC1c1ccc(Cl)cc1 (stereo unspecified) | inactive
3 | O=C(CN1C(=O)CSC1=O)N1CCCC(Nc2ccc(F)cc2)C1 (stereo unspecified) | inactive
4 | COc1ccc(S(=O)(=O)NNC(=O)Nc2ccc(C)cc2)c(OC)c1 | inactive
5 | CCOC(=O)N1CCC(O)(c2cc(C)c(C)cc2C)CC1 | -9.52 (active)
6 | Cc1ccccc1-n1nnnc1SCCCC(=O)c1ccc(F)cc1 | inactive
7 | C#CC(CCN1CCCCC1)(OC)c1ccccc1 (stereo unspecified) | inactive
8 | Cn1c(=O)cc(OCCCC(=O)N2CCN(Cc3ccc4c(c3)OCO4)CC2)c2ccccc21 | inactive
9 | CC(C)[C@@H]1COC(c2cccc(C3=N[C@H](C(C)C)CO3)c2)=N1 | inactive
10 | COc1cc2c(cc1OC)C(c1cccc([N+](=O)[O-])c1)=NCC2 | inactive
11 | CCNC(=S)NNC(=O)C1CCN(Cc2ccccc2)CC1 | inactive
12 | COC(=O)Cn1c2ccc(C)cc2c2nc(C)sc21 | inactive
13 | COc1ccc(C(=O)N2CCc3cc(OC)c(OC)cc3C2c2cccc([N+](=O)[O-])c2)cc1 (stereo unspecified) | inactive
14 | CC(=O)OC(C(=O)NC1CCCCC1)c1ccccc1 (stereo unspecified) | inactive
15 | O=C(Nc1ccc(OCC(=O)N2CCOCC2)cc1)c1cc(F)c(F)cc1Cl | inactive
16 | CCCCc1cc2c(s1)CCCC/C2=N/O | inactive
17 | O=C(O)CSCc1ccc(C(=O)O)o1 | inactive
18 | COc1ccc(NC(=O)CSc2nc(SC)ns2)c(OC)c1 | inactive
19 | CCOC(=O)c1cn(CC(=O)Nc2ccc(C(C)C)cc2)nn1 | inactive
20 | CCCCc1nc(NCc2ccccc2)c(C#N)c2c1CCCC2 | inactive
21 | CCN1CCC2(CCN(Cc3cn[nH]c3-c3ccc(OC)c(F)c3)C2)C1 (stereo unspecified) | inactive
22 | CCCCOc1ccc(NC(=O)[C@@H]2CCCN2C(=O)C2CCN(S(=O)(=O)c3ccc(C)cc3)CC2)cc1 | inactive
23 | O=C(NCCN1CCOCC1)c1cc(-c2cccs2)nc2ccccc12 | inactive

Row | Compound | B-score
24 | O=C(CNCc1ccco1)Nc1cc(S(=O)(=O)N2CCOCC2)ccc1N1CCCC1 | inactive
25 | Cc1onc(C(=O)NN)c1C(=O)N1CCN(C(c2ccccc2)c2ccccc2)CC1 | inactive
26 | COc1cc(NC(=O)C2CC(c3ccccc3O)=NO2)c(OC)cc1Cl (stereo unspecified) | inactive
27 | O=[N+]([O-])c1ccccc1/C=C/CN1CCCC(CO)C1 (stereo unspecified) | inactive
28 | CCOc1ccc(C2/C(=C(/O)c3ccc4c(c3)CC(C)O4)C(=O)C(=O)N2CCCn2ccnc2)cc1 (stereo unspecified) | inactive
29 | NC(=O)C1=C[C@H](c2csc3ccccc23)C[C@H](OCc2ccc(CO)cc2)O1 | inactive
30 | Cc1c(CCOC(=O)c2cc([N+](=O)[O-])ccc2Cl)sc[n+]1CCCCS(=O)(=O)[O-] | inactive
31 | CN1CCN(S(=O)(=O)c2cccc(C(=O)N3CCc4ccccc43)c2)CC1 | inactive
32 | CCN(C(=O)COC(=O)c1ccc(COc2ccc3c(C)cc(=O)oc3c2)cc1)C1CCS(=O)(=O)C1 (stereo unspecified) | inactive
33 | CCCCCOC(=O)c1ccc(N2C(=O)C3C4C=CC(C4)C3C2=O)cc1 (stereo unspecified) | inactive
34 | CC1CC(C)CN(C/C=C/c2ccccc2[N+](=O)[O-])C1 (stereo unspecified) | -10.9 (active)
35 | Cc1c(Br)ccc(NC(=O)COc2ccccc2C(N)=O)c1C | inactive
36 | COC(=O)c1ccccc1NC(=O)C1CC(=O)N(c2ccc(OC)cc2)C1 (stereo unspecified) | inactive
37 | Cc1ccccc1Cn1c(=O)[nH]c2ccccc21 | inactive
38 | O=C1C2N=NN(CC(=O)N3N=C(c4cccc5ccccc45)CC3c3ccccc3)C2C(=O)N1c1ccccc1 (stereo unspecified) | inactive
39 | COc1ccc(OC)c(C(=O)c2ccc(C(=O)N3CCN(Cc4csc(C)n4)CC3)cc2)c1 | inactive
40 | Cc1cc(O)c(C2(O)C(=O)Nc3ccccc32)cc1C (stereo unspecified) | inactive
41 | C[C@H](NC(=O)OC(C)(C)C)c1nnc(SCC(=O)Nc2ccc(Br)cc2)o1 | -6.61 (active)
42 | CCOc1cc(-c2conc2N)cc(OCC)c1OCC | inactive
43 | CCN(CC)CCNc1nc(-c2ccc(OC(F)F)cc2)c(C)s1 | -6.16 (active)
44 | c1ccc(C2c3[nH]c4ccccc4c3CCN2Cc2cccn2-c2cccnc2)nc1 (stereo unspecified) | -6.75 (active)
45 | Cc1cc(C)c(S(=O)(=O)NCCCN2CCOCC2)cc1Br | inactive
46 | Cc1ccc(NC(=S)Nc2ccc(F)cc2)cc1 | inactive

Row | Compound | B-score
47 | COc1ccc(Cl)cc1C(=O)NNC(=S)NC(=O)/C=C/c1ccco1 | inactive
48 | N=c1c2c3c(sc2nc2n1CCCCC2)CCCC3 | -10.6 (active)
49 | CCC(C)(C)NC(=O)CN(C(=O)CCC(=O)Nc1cc(C)ccn1)c1ccc2c(c1)OCCO2 | inactive
50 | O=C(N/N=C\c1cccnc1)c1cc(-c2ccccc2)nc2c(Cl)cccc12 | inactive
51 | O=C(NNS(=O)(=O)c1ccc(Cl)cc1)C1CCN(Cc2ccccc2)CC1 | -7.9 (active)
52 | Cc1cccc(-c2nc(Nc3ccc(O)cc3)c3ccccc3n2)c1 | inactive
53 | CCOC(=O)C(CCOc1cccc(CC)c1)C(=O)OCC | inactive
54 | Cn1c(=NC(=O)c2ccco2)sc2cccc(F)c21 | inactive
55 | Cc1cc(S(=O)(=O)NCC(C)C)ccc1OCC(=O)NC1CC1 | inactive
56 | COc1ccc([C@@H]2[C@@H]3C(=O)N(C(C)(C)C)C(=O)[C@@H]3[C@]3(Cc4ccccc4)C(=O)N(c4cccc(Br)c4)C(=O)N23)cc1 | inactive
57 | C=C(C)c1cccc(C(C)(C)NC(=O)NC2CCCC2)c1 | inactive
58 | COc1ccc(-c2cc(C(=O)Nc3ccccc3O)c3ccccc3n2)cc1 | inactive
59 | CCN(CC)c1ccc2cc(C(N)=O)/c(=N\NC(=O)c3ccncc3)oc2c1 | -7.68 (active)
60 | CC(Nc1nc(N2CCCC2)nc2ccccc12)c1ccccc1 (stereo unspecified) | -6.87 (active)
61 | CCOC(=O)N1CCN(C(=S)Nc2ccc(C)cc2C)CC1 | inactive
62 | CC(=O)c1c(O)cc2n(c1=O)-c1ccc(Cl)cc1C2(C)C | inactive
63 | CCN1CCN(C(C(=O)NC2CCCC2)c2cc3c(cc2[N+](=O)[O-])OCO3)CC1 (stereo unspecified) | inactive
64 | CC(C)c1ccc(S(=O)(=O)N2CCN(C(=O)c3ccc(N4CCCC4)c([N+](=O)[O-])c3)CC2)cc1 | inactive
65 | CCOC(=O)/C=C/CN(C(=O)OC(C)(C)C)S(=O)(=O)N1CC=CC1 | inactive
66 | Cc1c(CCO)sc[n+]1CC(=O)OC12CC3CC(CC(C3)C1)C2 | inactive
67 | CCc1ccc(N2CC(C(=O)Nc3ccc(S(=O)(=O)Nc4nccs4)cc3)CC2=O)cc1 (stereo unspecified) | inactive
68 | O=C(c1ccc(-n2cnnn2)cc1)N1CCN(C(c2ccccc2)c2ccccc2)CC1 | -5.27 (active)
69 | Cc1cc(Br)ccc1NC(=O)CN(C)C(=O)CN1C(=O)NC2(CCCC2)C1=O | inactive

Row | Compound | B-score
70 | COC(=O)c1ccccc1NC(=O)C1(S(=O)(=O)c2ccc(Cl)cc2)CC1 | inactive
71 | COc1ccc(Cn2c(-c3ccc(Cl)cc3)c[n+]3ccccc23)cc1 | -7.95 (active)
72 | Cc1cc(Nc2ccc(C(=O)N3CCCCC3)cc2)c2cccc(C)c2n1 | inactive
73 | Cc1ccccc1NC(=O)CNc1ccccc1N1CCCCC1 | -6.42 (active)
74 | S=C(NCc1ccc(Cl)cc1)NC12CC3CC(CC(C3)C1)C2 | -5.21 (active)
75 | COc1ccc(CC(=O)Nc2c(C(N)=O)oc3ccccc23)cc1 | inactive
76 | CCOC(=O)C1=NN(c2ccc(Cl)cc2)/C(=C/C2=NCCc3cc(OC)c(OC)cc32)S1 | -5.5 (active)
77 | CCOc1ccc(C2c3[nH]c4ccccc4c3CCN2Cc2cccn2-c2ncccn2)cc1 (stereo unspecified) | inactive
78 | CCCCC(=O)Nc1ccc(C(=O)NCCCn2ccnc2)cc1 | inactive
79 | COc1ccc(C2C(C(C)=O)=C(O)C(=O)N2Cc2cccnc2)cc1 (stereo unspecified) | inactive
80 | Cc1nn(-c2ccc([N+](=O)[O-])cc2)c(N)c1-c1ccccc1 | inactive
81 | CCC(=O)NC(Nc1nc2ccc(C)cc2s1)(C(=O)OC)C(F)(F)F (stereo unspecified) | inactive
82 | CCCCCCCCn1c2c(c(=N)c3c1CCC3)CCCC2 | -6.1 (active)
83 | O=C(OCCN1C(=O)c2ccccc2C1=O)Oc1ccccc1 | inactive
84 | CCOCCCNCc1cc(Br)ccc1OCC | inactive
85 | Cc1ccc(NC(=S)N(CCN2CCCCC2)Cc2ccco2)cc1C | inactive
86 | COC(=O)c1ccc(CNC(=O)C2CCC(=O)N(Cc3ccccn3)C2)cc1 (stereo unspecified) | inactive
87 | CCCOc1ccc(C2c3c(oc4cc(C)c(C)cc4c3=O)C(=O)N2CCCN2CCOCC2)cc1 (stereo unspecified) | inactive
88 | O=C(NC(Nc1nc2ccc([N+](=O)[O-])cc2s1)(C(F)(F)F)C(F)(F)F)c1ccccc1 | -10.2 (active)
89 | COc1ccc(NC(=S)N2N=CCC2c2ccccc2)cc1 (stereo unspecified) | inactive
90 | O=C(NC1C2CC3CC(C2)CC1C3)c1ccc(N2CCNCC2)c([N+](=O)[O-])c1 (stereo unspecified) | -6.41 (active)
91 | CCCc1cc(=S)n2c([nH]c3ccccc32)c1C#N | -12.9 (active)
92 | Cc1cccn2c(=O)c3cc(C#N)c(=NC(=O)c4cccnc4)n(CC4CCCO4)c3nc12 (stereo unspecified) | inactive

Row | Compound | B-score
93 | O=C(NCCc1c[nH]c2ccccc12)c1cccc(Br)c1 | inactive
94 | O=C(CSc1nnnn1C1CCCC1)N1CCCCC1 | inactive
95 | Nc1nc(-c2ccccc2)cc(-c2ccccc2)n1 | inactive
96 | O=C(O)C1CCCCC1C(=O)N1CCN(S(=O)(=O)c2ccc(F)cc2)CC1 (stereo unspecified) | inactive
97 | O=C(CN1CCN(C(=O)C2CCCO2)CC1)Nc1c(Cl)cccc1Cl (stereo unspecified) | inactive
98 | COc1ccccc1CCNC(=O)C(=O)NCCC1CCCCN1S(=O)(=O)c1cccs1 (stereo unspecified) | inactive
99 | COc1ccc(C(C#N)Nc2ccc(C)cc2)cc1 (stereo unspecified) | inactive
100 | Cc1[nH]c2c(C(=O)N3CCCC(CCC(=O)NCc4ccccc4F)C3)cccc2c1C (stereo unspecified) | inactive
101 | CCN1CCN(c2c(Cl)cccc2NC(=O)c2ccc(Br)o2)CC1 | -12.2 (active)
102 | CCOC(=O)c1cc(NC(=O)c2ccc(Cl)cc2)c(=O)oc1-c1ccccc1 | inactive
103 | N#C/C(=C1/CCCN1)c1ccccn1 | inactive
104 | CCCCCCCCCCOC(=O)C[N+](C)(C)CC1CCCCC1O (stereo unspecified) | -9.01 (active)
105 | CCOc1ccc2nc(NC(=O)c3cc([N+](=O)[O-])ccc3N3CCOCC3)sc2c1 | inactive
106 | Cc1nnc(SCC(=O)N2CCN(c3ccccc3)CC2)n1-c1ccccc1 | inactive
107 | CC(=O)c1ccc(N2CCN(C(=O)c3ccc4nc[nH]c4c3)CC2)cc1 | inactive
108 | Cc1cc(OCC(=O)N(C)c2c(N)n(Cc3ccccc3)c(=O)[nH]c2=O)c(C(C)C)cc1Cl | inactive
109 | CN1CCN(c2ccc(NC(=O)c3ccccc3)cc2)CC1 | inactive
110 | CCN(CC)CCn1cnc2c1c(=O)[nH]c(=O)n2Cc1ccccc1 | inactive
111 | COc1ccccc1C1SCCN1C(=O)c1ccc([N+](=O)[O-])cc1 (stereo unspecified) | -9.98 (active)
